# Data: ChEMBL document CHEMBL1201862, “PubChem BioAssay data set” (2004)
# The whole screen tested about 57,000 sequences, of which about 5,100 (8.9%) were called active. No stated cut-off is given here; in the data, active = GI50 up to about 1.1 µM and inactive = higher. These entries were drawn from the full list. Potency and affinity values are given separately.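 Five concentrations, 48 hours, 96-well plates. Here, GI50 denotes the concentration required for 50% inhibition of growth.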
# Tested on: HCT-116
# Assay: NCI tumour cell line growth inhibition, 48 h
row,Substance,GI50
1,"[Bis(aminomethyl)tetramethylenesilane]dichloropaltinum(II), CHEMBL2146205",11.5 µM
2,"[Bis(aminomethyl)pentamethylenesilane]dichloropaltinum(II), CHEMBL2146202",2.48 µM
3,"CISPLATIN, CHEMBL11359",4.12 µM
4,"mu-(1,7-nanodiamine-N,N')bis-(cis-aminedichloroplatimum (II)), CHEMBL2146215",41.3 µM
5,"[Bis(aminomethyl)pentamethylenesilane]tetrachloropaltinum(IV), CHEMBL2146204",1.13 µM
6,"[Bis(aminomethyl)dimethylsilane]tetrachloroplatinum(IV), CHEMBL2146190",8.77 µM
7,"[Bis(aminomethyl)diethylsilane]tetrachloroplatinum(IV), CHEMBL2146203",3.94 µM
8,"[Bis(aminomethyl)tetramethylenesilane]tetrachloropaltinum(IV), CHEMBL2146189",4.18 µM
